We go through 1 sequence from article PMC7862700, “An all-to-all approach to the identification of sequence-specific readers for epigenetic DNA modifications on cytosine”.

Holding throughout (experiment): DAPPL (digital affinity profiling via proximity ligation, sequencing); 10 mM Tris-HCl pH 7.5, 50 mM NaCl, 1 mM DTT, 4% glycerol, room temperature, 30 min; GST-TFs on glutathione beads, 16-mer random dsDNA library, 0.1% formaldehyde crosslink after washing; high values mean tight binding
One assay addresses T1, FEV (Homo sapiens, UniProt Q99581 1-238).
T1 sequence: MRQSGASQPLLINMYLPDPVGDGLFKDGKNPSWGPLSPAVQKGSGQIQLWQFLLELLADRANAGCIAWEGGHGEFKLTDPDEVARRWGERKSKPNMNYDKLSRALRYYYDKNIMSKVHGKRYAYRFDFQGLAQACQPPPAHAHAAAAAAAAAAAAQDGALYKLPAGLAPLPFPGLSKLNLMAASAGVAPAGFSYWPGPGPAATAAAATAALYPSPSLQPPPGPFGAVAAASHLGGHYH
The note with it: protein: recombinant; tags: N-terminal GST; dsDNA, one strand shown. A digest of the protocol: (§1)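 Sequencing on an Illumina NextSeq500 followed washing, crosslinking with 0.1% formaldehyde, proximity ligation (BsaI/T4 ligase, 1 h, 37 °C) and PCR amplification of pools that had been incubated for 30 min at room temperature with 200 nmole of a random double-stranded 16-mer DNA library in Tris/NaCl/DTT/glycerol buffer. Each pool held DNA-barcoded human transcription factors, expressed in yeast as GST fusions and captured on glutathione beads, plus a tag-only sample. Binding signal is a hexamer's read frequency for a factor divided by its frequency in the tag-only sample.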

A further assay addresses ETV5 (Homo sapiens, UniProt P41161 1-510). The note with it: protein: recombinant; tags: N-terminal GST; dsDNA, one strand shown. A digest of the protocol: as §1
Another assay concerns the target HSF1 (Homo sapiens, UniProt Q00613 1-529). The note with it: protein: recombinant; tags: N-terminal GST; chain copies: 3; dsDNA, one strand shown. An outline of the steps:
as §1

The target in another assay is T2, SPIC (Homo sapiens, UniProt Q8N5J4 1-248).
T2 sequence: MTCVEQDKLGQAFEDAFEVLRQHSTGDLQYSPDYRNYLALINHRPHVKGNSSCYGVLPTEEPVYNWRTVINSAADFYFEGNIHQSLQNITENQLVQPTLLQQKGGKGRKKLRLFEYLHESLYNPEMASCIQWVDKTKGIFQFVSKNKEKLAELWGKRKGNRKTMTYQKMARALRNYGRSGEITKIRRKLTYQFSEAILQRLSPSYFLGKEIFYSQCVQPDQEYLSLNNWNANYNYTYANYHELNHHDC
The note with it: protein: recombinant; tags: N-terminal GST; dsDNA, one strand shown. An outline of the steps:
as §1

Another assay deals with ELF4 (Homo sapiens, UniProt Q99607 1-663). The note with it: protein: recombinant; tags: N-terminal GST; dsDNA, one strand shown. A digest of the protocol: as §1
The target in another assay is T3, ELK4 (Homo sapiens, UniProt P28324-2 1-405).
T3 sequence: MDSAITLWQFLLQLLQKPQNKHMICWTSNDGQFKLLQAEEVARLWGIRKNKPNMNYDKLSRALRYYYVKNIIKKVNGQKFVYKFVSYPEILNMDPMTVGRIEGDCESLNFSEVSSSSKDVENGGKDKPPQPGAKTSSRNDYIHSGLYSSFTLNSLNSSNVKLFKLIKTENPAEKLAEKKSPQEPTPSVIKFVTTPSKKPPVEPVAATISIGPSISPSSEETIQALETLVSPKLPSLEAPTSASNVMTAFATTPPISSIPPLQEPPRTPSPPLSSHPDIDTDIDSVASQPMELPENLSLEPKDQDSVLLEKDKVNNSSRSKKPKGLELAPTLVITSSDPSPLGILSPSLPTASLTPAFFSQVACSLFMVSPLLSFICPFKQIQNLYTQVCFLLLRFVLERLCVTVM
The conditions noted are these: protein: recombinant; tags: N-terminal GST; dsDNA, one strand shown. A digest of the protocol:
as §1

A further assay has as its target T4, ETV2 (Homo sapiens, UniProt O00321 1-342).
T4 sequence: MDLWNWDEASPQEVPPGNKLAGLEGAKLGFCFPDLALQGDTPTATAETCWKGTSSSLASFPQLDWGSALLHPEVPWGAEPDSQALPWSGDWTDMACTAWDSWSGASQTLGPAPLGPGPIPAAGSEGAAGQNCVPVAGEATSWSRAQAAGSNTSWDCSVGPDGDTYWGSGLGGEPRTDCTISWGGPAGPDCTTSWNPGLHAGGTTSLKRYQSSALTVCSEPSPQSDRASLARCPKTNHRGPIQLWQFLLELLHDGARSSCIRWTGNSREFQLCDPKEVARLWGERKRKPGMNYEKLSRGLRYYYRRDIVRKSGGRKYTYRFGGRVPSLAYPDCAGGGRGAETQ
The conditions noted are these: protein: recombinant; tags: N-terminal GST; dsDNA, one strand shown. A digest of the protocol: as §1

A further assay has as its target T5, ELF3 (Homo sapiens, UniProt P78545 1-371).
T5 sequence: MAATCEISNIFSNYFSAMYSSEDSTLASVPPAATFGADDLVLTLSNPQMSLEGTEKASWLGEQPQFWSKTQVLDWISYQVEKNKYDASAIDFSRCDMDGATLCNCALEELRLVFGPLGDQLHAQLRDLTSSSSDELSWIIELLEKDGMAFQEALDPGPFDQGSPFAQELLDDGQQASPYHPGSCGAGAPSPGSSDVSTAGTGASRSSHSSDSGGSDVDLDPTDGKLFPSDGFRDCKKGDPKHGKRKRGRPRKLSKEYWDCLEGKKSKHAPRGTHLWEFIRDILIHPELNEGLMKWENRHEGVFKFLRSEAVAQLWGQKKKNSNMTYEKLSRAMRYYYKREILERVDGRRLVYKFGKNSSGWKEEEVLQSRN
The note with it: protein: recombinant; tags: N-terminal GST; dsDNA, one strand shown. A digest of the protocol: as §1

A further assay has as its target CRX (Homo sapiens, UniProt O43186 1-299). The note with it: protein: recombinant; tags: N-terminal GST; dsDNA, one strand shown. A digest of the protocol: as §1
For another assay, the target named is ETV1 (Homo sapiens, UniProt P50549 1-477). The note with it: protein: recombinant; tags: N-terminal GST; dsDNA, one strand shown. An outline of the steps: as §1
For a further assay, the target named is T6, ERF (Homo sapiens, UniProt P50548 1-548).
T6 sequence: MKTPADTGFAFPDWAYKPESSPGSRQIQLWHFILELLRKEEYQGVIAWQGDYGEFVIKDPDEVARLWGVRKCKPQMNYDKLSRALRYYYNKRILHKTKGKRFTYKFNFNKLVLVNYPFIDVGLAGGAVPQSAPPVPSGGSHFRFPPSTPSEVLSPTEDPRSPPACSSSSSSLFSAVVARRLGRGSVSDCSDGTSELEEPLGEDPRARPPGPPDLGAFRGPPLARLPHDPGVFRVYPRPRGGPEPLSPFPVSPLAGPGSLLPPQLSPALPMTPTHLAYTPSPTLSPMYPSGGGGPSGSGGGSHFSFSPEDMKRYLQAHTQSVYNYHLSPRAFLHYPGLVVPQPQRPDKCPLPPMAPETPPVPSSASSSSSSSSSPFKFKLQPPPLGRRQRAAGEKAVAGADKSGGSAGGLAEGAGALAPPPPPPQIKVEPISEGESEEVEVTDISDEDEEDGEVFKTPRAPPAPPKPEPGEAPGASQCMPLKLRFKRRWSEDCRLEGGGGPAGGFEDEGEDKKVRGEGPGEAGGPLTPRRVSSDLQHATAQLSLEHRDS
The conditions noted are these: protein: recombinant; tags: N-terminal GST; dsDNA, one strand shown. An outline of the steps:
as §1

The target of the next assay is T7, ETV3L (Homo sapiens, UniProt Q6ZN32 1-361).
T7 sequence: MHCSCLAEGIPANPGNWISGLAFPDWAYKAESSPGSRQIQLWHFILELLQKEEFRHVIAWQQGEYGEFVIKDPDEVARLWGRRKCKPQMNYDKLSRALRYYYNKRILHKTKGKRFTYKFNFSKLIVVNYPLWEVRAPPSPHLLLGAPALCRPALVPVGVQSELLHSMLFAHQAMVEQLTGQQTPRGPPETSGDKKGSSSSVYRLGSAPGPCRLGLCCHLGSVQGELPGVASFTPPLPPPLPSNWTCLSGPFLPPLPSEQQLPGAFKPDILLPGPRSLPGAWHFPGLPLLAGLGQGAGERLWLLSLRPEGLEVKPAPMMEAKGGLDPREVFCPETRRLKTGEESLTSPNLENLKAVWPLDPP
The conditions noted are these: protein: recombinant; tags: N-terminal GST; dsDNA, one strand shown. A digest of the protocol:
as §1

In the next assay the target is T8, ETS2 (Homo sapiens, UniProt P15036 1-469).
T8 sequence: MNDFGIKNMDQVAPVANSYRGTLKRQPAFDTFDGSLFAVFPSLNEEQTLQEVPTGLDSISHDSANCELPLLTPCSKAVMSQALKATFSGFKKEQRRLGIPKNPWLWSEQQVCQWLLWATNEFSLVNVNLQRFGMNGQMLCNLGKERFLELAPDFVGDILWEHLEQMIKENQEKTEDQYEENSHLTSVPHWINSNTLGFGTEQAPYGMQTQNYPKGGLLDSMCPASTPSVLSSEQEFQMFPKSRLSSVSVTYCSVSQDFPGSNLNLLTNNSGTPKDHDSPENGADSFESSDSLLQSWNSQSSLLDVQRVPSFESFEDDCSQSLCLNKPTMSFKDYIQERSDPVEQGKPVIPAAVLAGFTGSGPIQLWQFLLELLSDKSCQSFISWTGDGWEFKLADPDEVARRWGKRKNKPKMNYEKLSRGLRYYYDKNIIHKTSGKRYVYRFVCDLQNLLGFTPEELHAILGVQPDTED
The note with it: protein: recombinant; tags: N-terminal GST; dsDNA, one strand shown. An outline of the steps: as §1

The target of a further assay is T9, SPDEF (Homo sapiens, UniProt O95238 1-335).
T9 sequence: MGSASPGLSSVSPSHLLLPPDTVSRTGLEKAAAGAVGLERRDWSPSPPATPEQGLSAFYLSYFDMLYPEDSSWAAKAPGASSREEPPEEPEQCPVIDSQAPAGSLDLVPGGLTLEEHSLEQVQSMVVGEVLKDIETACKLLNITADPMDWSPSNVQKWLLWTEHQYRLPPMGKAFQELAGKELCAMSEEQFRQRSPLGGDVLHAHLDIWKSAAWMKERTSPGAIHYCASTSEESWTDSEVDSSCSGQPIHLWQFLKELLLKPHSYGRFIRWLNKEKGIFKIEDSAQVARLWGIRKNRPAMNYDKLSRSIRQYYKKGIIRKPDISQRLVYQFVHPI
The conditions noted are these: protein: recombinant; tags: N-terminal GST; dsDNA, one strand shown. A digest of the protocol: as §1

The target in another assay is T10, ETV7 (Homo sapiens, UniProt Q9Y603 1-341).
T10 sequence: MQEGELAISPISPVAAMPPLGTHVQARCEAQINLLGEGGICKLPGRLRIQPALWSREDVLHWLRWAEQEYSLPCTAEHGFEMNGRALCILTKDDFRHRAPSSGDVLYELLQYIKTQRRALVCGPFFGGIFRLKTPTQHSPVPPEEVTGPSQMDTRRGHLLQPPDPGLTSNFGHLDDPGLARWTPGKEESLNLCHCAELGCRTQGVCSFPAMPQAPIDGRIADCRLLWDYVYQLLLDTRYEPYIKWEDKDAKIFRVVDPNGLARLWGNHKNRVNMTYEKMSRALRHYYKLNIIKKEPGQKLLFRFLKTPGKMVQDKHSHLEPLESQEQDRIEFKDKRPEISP
The note with it: protein: recombinant; tags: N-terminal GST; dsDNA, one strand shown. A digest of the protocol: as §1

The next assay concerns the target T11, ELF5 (Homo sapiens, UniProt Q9UKW6-2 1-255).
T11 sequence: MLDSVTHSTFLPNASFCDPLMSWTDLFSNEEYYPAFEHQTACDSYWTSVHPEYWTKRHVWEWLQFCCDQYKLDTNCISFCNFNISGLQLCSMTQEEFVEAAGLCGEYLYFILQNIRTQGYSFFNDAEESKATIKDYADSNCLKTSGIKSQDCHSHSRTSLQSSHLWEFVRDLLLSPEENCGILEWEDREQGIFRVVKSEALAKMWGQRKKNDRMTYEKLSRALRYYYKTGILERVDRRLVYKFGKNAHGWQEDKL
The note with it: protein: recombinant; tags: N-terminal GST; dsDNA, one strand shown. A digest of the protocol:
as §1

Another assay has as its target T12, ETV3 (Homo sapiens, UniProt P41162-2 1-143).
T12 sequence: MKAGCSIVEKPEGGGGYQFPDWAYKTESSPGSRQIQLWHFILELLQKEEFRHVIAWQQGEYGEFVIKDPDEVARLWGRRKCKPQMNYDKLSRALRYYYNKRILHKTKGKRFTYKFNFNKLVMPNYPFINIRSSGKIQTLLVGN
The note with it: protein: recombinant; tags: N-terminal GST; dsDNA, one strand shown. An outline of the steps: as §1

The target of another assay is ETV6 (Homo sapiens, UniProt P41212 1-452). The conditions noted are these: protein: recombinant; tags: N-terminal GST; dsDNA, one strand shown. An outline of the steps:
as §1

ETV6, sequence (P41212 whole entry): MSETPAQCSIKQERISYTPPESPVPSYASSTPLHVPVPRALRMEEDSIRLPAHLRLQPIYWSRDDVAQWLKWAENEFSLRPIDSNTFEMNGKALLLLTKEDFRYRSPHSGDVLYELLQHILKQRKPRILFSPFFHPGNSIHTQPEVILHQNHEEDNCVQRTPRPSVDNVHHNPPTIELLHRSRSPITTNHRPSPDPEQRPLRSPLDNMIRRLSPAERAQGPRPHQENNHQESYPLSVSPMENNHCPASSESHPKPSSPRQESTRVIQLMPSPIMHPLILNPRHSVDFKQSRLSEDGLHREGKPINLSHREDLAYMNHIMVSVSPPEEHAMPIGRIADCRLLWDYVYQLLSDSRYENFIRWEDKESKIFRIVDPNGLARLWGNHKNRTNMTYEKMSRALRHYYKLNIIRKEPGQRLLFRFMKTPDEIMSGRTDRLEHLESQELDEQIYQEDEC
CRX, sequence (O43186 whole entry): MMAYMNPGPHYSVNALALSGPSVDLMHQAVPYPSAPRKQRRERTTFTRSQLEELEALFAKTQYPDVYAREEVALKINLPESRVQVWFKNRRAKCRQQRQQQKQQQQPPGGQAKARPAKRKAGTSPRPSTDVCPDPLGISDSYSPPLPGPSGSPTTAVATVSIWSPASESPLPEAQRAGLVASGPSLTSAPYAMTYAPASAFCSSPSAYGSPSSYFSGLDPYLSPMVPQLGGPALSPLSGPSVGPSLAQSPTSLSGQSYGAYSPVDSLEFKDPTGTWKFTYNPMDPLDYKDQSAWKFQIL
ETV1, sequence (P50549 whole entry): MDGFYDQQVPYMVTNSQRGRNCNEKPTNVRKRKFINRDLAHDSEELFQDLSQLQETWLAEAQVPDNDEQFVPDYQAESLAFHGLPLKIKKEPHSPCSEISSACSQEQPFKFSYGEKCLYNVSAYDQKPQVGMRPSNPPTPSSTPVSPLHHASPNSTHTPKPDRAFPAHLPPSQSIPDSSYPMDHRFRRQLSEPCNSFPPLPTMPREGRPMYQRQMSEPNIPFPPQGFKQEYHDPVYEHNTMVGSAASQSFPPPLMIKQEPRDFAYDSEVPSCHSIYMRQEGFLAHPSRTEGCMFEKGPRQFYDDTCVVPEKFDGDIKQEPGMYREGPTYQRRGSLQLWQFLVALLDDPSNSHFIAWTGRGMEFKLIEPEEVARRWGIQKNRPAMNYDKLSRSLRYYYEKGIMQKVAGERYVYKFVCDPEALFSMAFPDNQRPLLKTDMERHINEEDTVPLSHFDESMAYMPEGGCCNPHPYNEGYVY
ETV5, sequence (P41161 whole entry): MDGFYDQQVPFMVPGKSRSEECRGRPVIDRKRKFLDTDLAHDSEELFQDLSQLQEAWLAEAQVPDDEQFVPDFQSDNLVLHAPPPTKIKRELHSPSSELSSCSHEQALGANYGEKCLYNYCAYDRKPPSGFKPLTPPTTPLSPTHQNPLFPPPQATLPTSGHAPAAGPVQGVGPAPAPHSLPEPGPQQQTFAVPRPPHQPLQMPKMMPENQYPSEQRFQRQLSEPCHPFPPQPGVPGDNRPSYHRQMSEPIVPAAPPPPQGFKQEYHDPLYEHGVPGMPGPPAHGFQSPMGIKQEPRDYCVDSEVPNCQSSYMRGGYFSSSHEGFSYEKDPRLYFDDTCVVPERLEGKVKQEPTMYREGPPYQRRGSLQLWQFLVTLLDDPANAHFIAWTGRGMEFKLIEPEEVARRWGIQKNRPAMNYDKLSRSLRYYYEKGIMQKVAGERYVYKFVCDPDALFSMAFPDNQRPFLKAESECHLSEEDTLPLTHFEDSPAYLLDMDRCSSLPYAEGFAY
ELF4, sequence (Q99607 whole entry): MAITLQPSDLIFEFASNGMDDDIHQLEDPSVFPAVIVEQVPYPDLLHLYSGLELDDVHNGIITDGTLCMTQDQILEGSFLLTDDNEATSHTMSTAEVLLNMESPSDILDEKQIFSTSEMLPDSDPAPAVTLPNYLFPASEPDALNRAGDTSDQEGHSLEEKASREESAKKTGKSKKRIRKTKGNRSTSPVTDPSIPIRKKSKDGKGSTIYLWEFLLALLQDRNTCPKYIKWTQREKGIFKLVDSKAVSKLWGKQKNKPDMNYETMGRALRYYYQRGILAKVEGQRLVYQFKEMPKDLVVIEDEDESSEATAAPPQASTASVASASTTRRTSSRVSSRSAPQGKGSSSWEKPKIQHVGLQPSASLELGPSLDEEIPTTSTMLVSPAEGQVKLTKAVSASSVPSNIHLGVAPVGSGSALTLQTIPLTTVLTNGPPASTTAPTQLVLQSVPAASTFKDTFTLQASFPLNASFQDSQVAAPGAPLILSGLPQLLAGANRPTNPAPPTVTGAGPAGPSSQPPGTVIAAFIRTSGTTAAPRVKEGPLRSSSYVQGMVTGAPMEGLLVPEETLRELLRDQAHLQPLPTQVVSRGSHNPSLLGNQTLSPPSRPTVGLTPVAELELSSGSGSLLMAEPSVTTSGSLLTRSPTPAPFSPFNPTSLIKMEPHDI
HSF1, sequence (Q00613 whole entry): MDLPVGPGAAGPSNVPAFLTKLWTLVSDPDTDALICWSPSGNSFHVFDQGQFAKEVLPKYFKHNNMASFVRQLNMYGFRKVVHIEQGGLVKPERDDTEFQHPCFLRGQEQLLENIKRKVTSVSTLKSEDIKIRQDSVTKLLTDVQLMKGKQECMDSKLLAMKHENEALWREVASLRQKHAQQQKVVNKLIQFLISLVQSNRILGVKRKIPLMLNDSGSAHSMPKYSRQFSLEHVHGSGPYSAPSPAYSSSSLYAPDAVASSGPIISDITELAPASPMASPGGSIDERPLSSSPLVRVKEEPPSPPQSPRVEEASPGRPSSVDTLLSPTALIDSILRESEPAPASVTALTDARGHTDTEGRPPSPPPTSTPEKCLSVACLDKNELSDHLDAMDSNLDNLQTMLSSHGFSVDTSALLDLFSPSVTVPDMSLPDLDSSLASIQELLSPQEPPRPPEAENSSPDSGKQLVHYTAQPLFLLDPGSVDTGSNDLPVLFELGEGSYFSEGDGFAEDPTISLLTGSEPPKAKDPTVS

Take TTTCTC: the binding signal is 1.52 fold enrichment (6-mer frequency, TF over GST control) with FEV; 1.53 fold enrichment (6-mer frequency, TF over GST control) in the assay with ETV5; 2.63 fold enrichment (6-mer frequency, TF over GST control) in the assay with HSF1; 1.55 fold enrichment (6-mer frequency, TF over GST control) in the assay with SPIC; 1.6 fold enrichment (6-mer frequency, TF over GST control) in the assay with ELF4; 1.78 fold enrichment (6-mer frequency, TF over GST control) with ELK4. Moreover, the binding signal in the assay with ETV2 was 1.65 fold enrichment (6-mer frequency, TF over GST control); with ELF3, 1.86 fold enrichment (6-mer frequency, TF over GST control); with CRX, 1.67 fold enrichment (6-mer frequency, TF over GST control); in the assay with ETV1, 1.46 fold enrichment (6-mer frequency, TF over GST control); in the assay with ERF it was 1.58 fold enrichment (6-mer frequency, TF over GST control); with ETV3L, 1.68 fold enrichment (6-mer frequency, TF over GST control). Also, the binding signal was 1.77 fold enrichment (6-mer frequency, TF over GST control) with ETS2; 1.49 fold enrichment (6-mer frequency, TF over GST control) with SPDEF; 1.57 fold enrichment (6-mer frequency, TF over GST control) with ETV7; 1.56 fold enrichment (6-mer frequency, TF over GST control) in the assay with ELF5; 1.62 fold enrichment (6-mer frequency, TF over GST control) with ETV3; 1.65 fold enrichment (6-mer frequency, TF over GST control) in the assay with ETV6.
